# Assay outcomes (PubChem BioAssay)
# CYP2C19 inh = blocks human cytochrome P450 2C19; P33261; CYP2C19 Supersomes, luciferin-H EGE luminescence, 30 min; inhibition, % at 5 µM; 96,000 compounds, 21% hits;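 active means CYP2C19 inhibition above a set limit at 5 µM in the primary screen, cut at about 50% in these data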
# CYP2C9 activ = increases human cytochrome P450 2C9 activity. 96,000 compounds, 1.4% hits. activation factor at 5 µM. recombinant CYP2C9, luciferin-H conversion, luminescence; stronger effect = higher value; factor 1 = untreated enzyme, 0 = blocked. P11712;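 active means activation factor of 2 or more for CYP2C9 at a 5 µM dose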
# Target sequence (P11712 whole entry, looked up): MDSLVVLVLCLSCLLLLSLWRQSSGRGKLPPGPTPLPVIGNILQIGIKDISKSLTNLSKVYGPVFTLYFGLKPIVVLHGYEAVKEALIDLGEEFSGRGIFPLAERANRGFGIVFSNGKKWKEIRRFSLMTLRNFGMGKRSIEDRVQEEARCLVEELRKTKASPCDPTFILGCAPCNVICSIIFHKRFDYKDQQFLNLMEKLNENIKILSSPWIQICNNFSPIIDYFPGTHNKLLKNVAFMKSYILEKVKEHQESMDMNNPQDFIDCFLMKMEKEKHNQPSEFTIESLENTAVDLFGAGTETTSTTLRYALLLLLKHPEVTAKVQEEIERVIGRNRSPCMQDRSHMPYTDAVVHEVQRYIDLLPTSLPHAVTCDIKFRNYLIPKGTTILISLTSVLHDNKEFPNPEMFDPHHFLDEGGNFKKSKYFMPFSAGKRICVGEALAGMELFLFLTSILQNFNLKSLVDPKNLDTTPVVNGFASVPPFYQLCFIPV
# CYP2C19 act = increases human CYP2C19 enzyme activity; 96,000 tested, under 10 active; AID 1025; activation factor at 5 µM; P33261; recombinant CYP2C19, luciferin-H EGE luminescence; stronger effect = higher value; 0 = fully inhibited enzyme, 1 = untreated enzyme;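 active means activation factor of at least 2 at 5 µM in the primary screen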
# CYP2C9 inh = human CYP2C9 inhibition. CYP2C9 Supersomes, luciferin-H conversion, luminescence. inhibition, % at 5 µM. 96,000 compounds, 20% hits. AID 777;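 active means blocking of liver enzyme CYP2C9 beyond about 50% at 5 µM, limit read from the data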
# PostGolgi ctrl = yeast control strain growth, post-Golgi counter-screen; efflux-deficient yeast background strain, growth absorbance A615, 16 h; inhibition, % at 10 µM; 98,000 compounds, 5% hits
# PostGolgi yeast = growth inhibition of a yeast mutant, post-Golgi transport screen; post-Golgi transport phenotypic cell assay; inhibition, % at 10 µM; 98,000 compounds, 0.9% hits; AID 739;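 further: yeast cells grown in 1536-well plates; yeast grown about 18 h at 30C before absorbance read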
# Hits are given with their value; n = inactive; x = no result shown. A selection: hits, their analogues and other compounds. The true share with any hit is near 32%. Unless noted, no stated cut-off is given here; in the data, active means inhibition above about 30%; inactive means the rest.
SMILES,CYP2C19 inh,CYP2C9 activ,CYP2C19 act,CYP2C9 inh,PostGolgi ctrl,PostGolgi yeast
CCC(=O)N1c2ccc(C)cc2C2=NNC(=S)NC21O (configuration not stated),n,n,n,n,n,n
COc1ccccc1-c1noc(-c2ccccc2)n1,52,n,n,n,n,n
CCCc1cc(=O)[nH]c(Nc2ccc(O)cc2)n1,n,n,n,n,n,n
CCSc1nnc(NC(=O)c2cc(C)oc2C)s1,n,n,n,n,n,n
O=C(Nc1ccc(N2CCOCC2)c(C(=O)O)c1)c1ccco1,n,n,n,n,n,n
COC(=O)Cc1c(O)ccn(Cc2ccc(F)cc2)c1=O,n,n,n,n,n,n
CCOC(=O)N1CCC(n2c(SCC(=O)NCc3ccccc3)nc3ccccc3c2=O)CC1,60,n,n,53,n,n
CCOC(=O)c1sc2nc(CSc3nc4ccccc4n3CC)[nH]c(=O)c2c1C,n,n,n,68,n,n
CN1C(=O)NC(c2ccccc2)C2=C1CN(c1ccc3ccccc3c1)C2=O (configuration not stated),n,n,n,n,n,n
Cc1noc2ncc(C(=O)c3cc(F)ccc3O)cc12,96,n,n,50,n,n
Cn1c(=O)oc2cc(S(=O)(=O)N3CCC(C(=O)N4CC=C(c5ccccc5)CC4)CC3)ccc21,73,n,n,n,n,n
Cc1nnc2n(Cc3ccccc3)c(=O)c3c4c(sc3n12)COC(C(C)C)C4 (configuration not stated),n,n,n,n,71.2,n
Cc1ccc(NS(=O)(=O)c2cc(C(=O)N3CCN(C)CC3)ccc2C)cc1,n,n,n,n,n,n
COc1ccc(-n2c(Cc3cccn3C)nnc2SCC(=O)Nc2nccs2)cc1,78.1,n,n,58.3,n,n
COc1cc(C(=O)n2nc(C)cc2C)cc(OC)c1OC,n,n,n,n,n,n
O=C(COc1ccc(S(=O)(=O)N2CCCC2)cc1Cl)Nc1ccc2c(c1)OCO2,n,n,n,n,n,n
COc1ccc(S(=O)(=O)NNC(=O)C2Cc3c(ccc4ccccc34)O2)cc1 (configuration not stated),n,n,n,n,n,n
O=C(NCCc1ccccc1)C(=O)NN=C1CCCC1,n,n,n,n,n,n
COc1ccc(S(=O)(=O)NCCCCCC(=O)NCCCN2CCOCC2)cc1,n,n,n,n,n,n
CCCc1[nH]nc2c1C(c1ccc(OC)cc1OC)C(C#N)=C(N)O2 (configuration not stated),n,n,n,n,n,n
C=CCOC(=O)C1=C(C)NC(=O)NC1c1cn(-c2ccccc2)nc1-c1cccs1 (configuration not stated),68,n,n,79,n,n
Cc1ccc(NC(=S)NCc2cccs2)c(C)c1,73,n,n,n,n,n
COC(=O)C(C(=O)Nc1ccc(OC)cc1)C1CCCCCC1 (configuration not stated),91.7,n,n,69.2,n,n
CCc1ccc(OCC(=O)NC(=S)Nc2ccc(S(=O)(=O)NC3CCCCC3)cc2)cc1,n,n,n,74,n,n
COc1ccc(OC)c(/C=N/c2oc(-c3ccco3)c(-c3ccco3)c2C#N)c1,n,n,n,n,n,n
SMILES,CYP2C19 inh,CYP2C9 activ,CYP2C19 act,CYP2C9 inh,PostGolgi ctrl,PostGolgi yeast
Cc1cc(OCCOc2cccc3cccnc23)cc(C)c1Cl,n,2.2,n,n,n,n
CC(C)C(OC(=O)c1ccco1)C(=O)NCc1ccccc1 (configuration not stated),n,n,n,n,n,n
COCCN(C(=O)Cc1cccs1)c1nnc(-c2ccncc2)s1,98,n,n,73,n,n
CCCc1[nH]n(-c2nc3ccccc3s2)c(=O)c1C=NCCN1CCOCC1,n,n,n,n,n,n
CC1Cc2ccccc2N1C(=O)CN1C(=O)CN(C)C(=O)c2ccccc21 (configuration not stated),n,n,n,n,n,n
CNS(=O)(=O)c1cc(OCC(N)=O)c(C)cc1Cl,n,2.4,n,n,n,n
Cc1noc(C)c1COC(=O)c1ccccc1Oc1ccccc1,96,n,n,89,n,n
COC(=O)Nc1ncc(CN2CCc3ccccc3C2)s1,76,n,n,n,n,n
COc1cc(C(=O)Nc2ccc(S(=O)(=O)N3CCc4ccccc43)cc2)cc(OC)c1OC,n,n,n,91,n,n
COc1cccc(CNC(=O)C2CCN(S(=O)(=O)N3CC(C)CC(C)C3)CC2)c1 (configuration not stated),n,n,n,n,n,n
CCOC(=O)C1CCN(c2nc3ccccc3nc2C(C#N)C(=O)OCCOC)CC1 (configuration not stated),66.2,n,n,n,n,n
CCCc1nc(NC(C)=O)c(C#N)c(-c2ccco2)c1CC,n,n,n,n,n,n
Cc1cc(/C=C(\C#N)C(=O)NCc2cccs2)c(C)n1-c1ccccc1F,n,n,n,n,n,n
COc1ccc(CCNc2oc(COc3ccccc3)nc2C#N)cc1,n,n,n,70,n,n
COc1ccc(C(=O)N2CCCC2)cc1S(=O)(=O)N1CCOCC1,n,n,n,n,n,n
O=C(Nc1ccc2oc(-c3ccncc3)nc2c1)c1cccs1,n,n,n,85,n,n
CC(=NCc1ccccc1)C1=C(O)COC1=O,n,n,n,n,n,n
Cc1cc(C(=O)COC(=O)CN(C)S(=O)(=O)c2ccc(Cl)cc2)c(C)n1CC1CCCO1 (configuration not stated),n,n,n,n,n,n
CC(C)CC(NC(=O)C1CCCCC1)C(=O)N1CCN(c2ccccn2)CC1 (configuration not stated),n,n,n,n,n,n
Cc1cc(C)c(C#N)c(SCCS(=O)(=O)c2ccc(C(C)(C)C)cc2)n1,70,n,n,89,n,n
O=C(Cc1ccc(F)cc1)NCCc1ccccc1,68,n,n,50,n,n
CCCN1C(=O)/C(=C/c2ccc(N3CCCC3)c(C)c2)NC1=S,53,n,n,53,n,n
O=C(COC(=O)CCN1C(=O)c2ccccc2C1=O)Nc1ccc(S(=O)(=O)N2CCCC2)cc1,54,n,n,96,n,n
CCCN(CCC)CCCNS(=O)(=O)c1ccc2c(c1)oc(=O)n2C,n,n,n,n,n,n
CC1(c2ccc(Cl)cc2)NC(=O)N(CC(=O)N2CCCC2)C1=O (configuration not stated),n,n,n,n,n,n
O=C(NNS(=O)(=O)c1ccc([N+](=O)[O-])cc1)c1cnn(-c2ccccc2)c1-n1cccc1,x,x,x,x,n,n
CCOC(=O)Nc1ccc2c(c1)N(C(=O)N1CCN(C)CC1)c1ccccc1S2,73,n,n,n,n,n
CCSCc1nnc(SCC(=O)c2ccc(OC)cc2)n1C,89.5,n,n,n,n,n
